# In the supplement of paper PMC10338343:
# ± gives the standard deviation.
# System: MILI (PIWIL2) piRISC loaded with L1MC piRNA (26 nt)
# Experiment: pre-steady-state target cleavage rate (min^-1); guide: L1MC piRNA 5'p-UAACUAAAUACUAUGCAAGCUGUAGG; MIWI and MILI are mouse PIWI proteins and EfPiwi is from a freshwater sponge; tags in brackets are library labels; higher = faster piRNA-guided slicing of the target
# Conditions: auxiliary factor: 500 nM mouse GTSF1
# How it was run: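 In Cleave-'n-Seq, a transcribed, DNA-blocked target RNA library (0.1 nM) was combined with 1 nM active affinity-purified piRISC bearing one synthetic guide, with or without 500 nM GTSF1 partner protein. Reactions ran in HEPES–potassium acetate buffer at 33 °C for 0–8 or 0–960 min. Uncleaved targets were sequenced and normalised to depth and to weakly complementary targets, three trials were pooled, and k3 was capped at 0.0001 min^-1. The pre-steady-state cleavage rate was obtained by fitting a burst-and-steady-state model.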
row,Sequence,pre-steady-state target cleavage rate
1,UCCUGGUACAGCUUGCAUAGAUAUUAGUUA,0.0155 ± 0.005
2,UCCUGGAACAGCAUGCAUAGUAUUUUGUUA,0.116 ± 0.017
3,UCCUGGUACAGCUUGCAAAGUAUUUUCAAA,0.0283 ± 0.012
4,UCCUGGAUCAGCAAGCAUAGUAUUUACAAA,0.108 ± 0.023
5,UCCUGGUACAGCUUGCAUAGUAUGUAGUUA,0.03 ± 0.011
6,UCCUGGAUGUCGAAGCAUAGUAUUAUGUUA,0.00859 ± 0.0044
7,UCCUGGAACAGCUUGCAUAGAAUAUAGUUA,0.0426 ± 0.011
8,UCCUGGAUCAGCUUGCAAUGUAUUUUCAAA,0.00576 ± 0.0035
9,UCCUGCUACAGCUUGCAUACUAUAUAGUUA,0.0515 ± 0.015
10,UCCUCCUACAGCUUGCAUGAGUAUUUAGUUA,0.011 ± 0.0056
11,UCCUGGAUGUCGAACCAUUGUAUAUAGUUA,< 0.0001
12,UCCUGGAUCAGGUUGCAUAGUAUUUACAAA,0.0312 ± 0.011
13,UCCUGGAUGAGCUUGCAUAGUAUUUACUUA,0.0753 ± 0.019
14,UCCUGGAUGUGCUUGCAUAGAAUAUAGUUA,0.00814 ± 0.0043
15,UCCUGGAUCAGCUUGCAUAGUAUAAUCAAA,0.0782 ± 0.019
16,UCCUGGAACAGCAACCAUAGUAUUUAGUAA,0.143 ± 0.019

row,Sequence,pre-steady-state target cleavage rate
1,UCCUGGAUGUCGAUGCAUACUAUUUAGUUA,0.0178 ± 0.0056
2,UCCUGGAUCAGCUUGCAUAGUAUAUUCAAA,0.0428 ± 0.01
3,UCCUGGAUGUCGAAGCAUAGUAUUUAUGUUA,0.022 ± 0.0065
4,UCCUGGAUGAGGAAGCAUAGUAUUUAGUAA,0.0509 ± 0.013
5,UCCUGGAUCAGCUUGCAUAGUAAAUAGAAA,0.0183 ± 0.0078
6,UCCUGGAUCACCUUGCAUAGUAUUUACUUA,0.0587 ± 0.017
7,UCCUCCUACAGCUUGCAAUGUAUUUUCAAA,0.0219 ± 0.0065
8,UCCUGGAUGUCCUUGCUUAGUAUUUAGUAA,0.0426 ± 0.013
9,UCCUGGAACAGCUUGCAUAGUAUUAUCAAA,0.0521 ± 0.017
10,UCCUGGAACAGCUUGCUAAGUAUUUACAAA,0.0164 ± 0.0066
11,UCCUGGUACAGCUUGCAAAGUAUAUAGUUA,0.0931 ± 0.016
12,UCCUGGUACAGCAAGCAUAGUAUUUACAAA,0.0528 ± 0.019
13,UCCUGGAUGUCGAACCAUAGAAUUUAGUUA,< 0.0001
14,UCCUGGAUGUCGAACGUAUGUAUUUAGUAUA,< 0.0001
15,UCCUGGAAGUCCUUGCAUAGUAUUUUCAAA,0.0197 ± 0.0079
16,UCCUGGAUGUCCUUGCAUAGUAUAAUCAAA [g8:g19:cont:t1A],0.00606 ± 0.0037

# Same assay, conditions: auxiliary factor: none (no GTSF1)
row,Sequence,pre-steady-state target cleavage rate
1,UCCUGGAUGUCGAACGUAUGUAUUUCGUUA,< 0.0001
2,UCCUGGAUGUCGAACGUAUCUAUUAAGUUA,< 0.0001
3,UCCUGGAUCAGCUUGCAAUCUAUUUACAAA,< 0.0001
4,UCCUGGAUGUCGAACGUUAGUAUUUAGUAA,< 0.0001
5,UCCUGGAUGUCGAUCCAUAGUAUUUUGUUA,< 0.0001
6,UCCUGGAUGUCGAACCAUAGUAAAUAGUUA,< 0.0001
7,UCCUGGAUGUCGAACGUAUGAAUUUUGUUA,< 0.0001
8,UCCUGGAUGUCGAACGUGAGUAUUUAGUUA,< 0.0001
